PubChem BioAssay (EPA / NIEHS)
Records with an inconclusive call do not appear. Activity calls are given as the source filed them. How the source made its calls, unless noted: active means hit-call score of the fitted dose curve at least 0.9, where 1 is the maximum; inactive means score below 0.9.

What was measured:
[1] = IUF_NPC2c_oligodendrocyte_migration_120hr: Leibniz Research Institute for Environmental Medicine (IUF) 120-hour Neural Progenitor Cell Migration Assay for Oligodendrocyte Migration (NPC2c) (AID 2284297);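 further: O4-positive oligodendrocyte migration distance divided by radial glia migration distance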
Summary of the method: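 Using fetal brain neural progenitor spheres differentiating in N2 medium at 37C, compounds were present for 120 h. Oligodendrocyte migration distance, normalized to radial glia migration, was measured from imaged O4 staining.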

[2] = IUF_NPC2a_radial_glia_migration_120hr: Leibniz Research Institute for Environmental Medicine (IUF) 120-hour Neural Progenitor Cell Migration Assay for Radial Glia Migration (NPC2a) (AID 2284298)
Summary of the method: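 Exposure of 0.3 mm primary hNPC spheres runs day 0 to 120 h with a half-volume medium change at day 3. Fixed cells get Hoechst staining; high-content analysis of nuclear positions yields radial glia migration distance per well, compared against DMSO controls.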

[3] = IUF_NPC3_neuronal_differentiation_120hr: Leibniz Research Institute for Environmental Medicine (IUF) 120-hour Neuronal Differentiation Assay (NPC3) (AID 2284301)
Summary of the method: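 Primary human fetal neural progenitor spheres (GW 16-19, 0.3 mm) plated on poly-D-lysine/laminin in N2 medium, exposed from day 0 for 120 h with half-medium refresh at day 3. TUBB3+ cells as percent of Hoechst nuclei in migration area; DMSO baseline.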

[4] = IUF_NPC4_neurite_length_120hr: Leibniz Research Institute for Environmental Medicine (IUF) 120-hour Neuronal Morphology Assay for Neurite Length (NPC4) (AID 2284302)
Summary of the method: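 Human fetal cortex (GW 16-19) neural progenitor spheres, 0.3 mm, were plated on poly-D-lysine/laminin in N2 differentiation medium and exposed from day 0 for 120 h, half-feeding at day 3. Mean TUBB3+ neurite length (µm) came from skeletonized images, relative to DMSO.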

[5] = IUF_NPC4_neurite_area_120hr: Leibniz Research Institute for Environmental Medicine (IUF) 120-hour Neuronal Morphology Assay for Neurite Area (NPC4) (AID 2284305; active means hit-call score of the fitted dose curve at least 0.9, where 1 is the maximum)
Summary of the method: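 Human fetal cortex-derived neural progenitor spheres (0.3 mm, GW 16-19) plated on poly-D-lysine/laminin in N2 differentiation medium and exposed from day 0 for 120 h across 7 concentrations plus solvent control. Neurite area is mean pixel area per TUBB3-positive neuron via skeletonization, analysed relative to DMSO.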

[6] = IUF_NPC2-5_cytotoxicity_72hr: Cytotoxicity Assessment at 72 hours in the Leibniz Research Institute for Environmental Medicine (IUF) Neural Progenitor Cell Migration and Differentiation Assay for Cytotoxicity (NPC2-5) (AID 2284306; active means hit-call score of the fitted dose curve at least 0.9, where 1 is the maximum;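 further: LDH release into supernatant measured by resorufin fluorescence marking membrane damage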)
Summary of the method: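 Human fetal (GW 16-19) neural progenitor spheres, 0.3 mm, plated on poly-D-lysine/laminin in N2 differentiation medium and exposed from day 0 to 7 concentrations plus solvent control (DMSO ≤0.1%). LDH-dependent resazurin-to-resorufin fluorescence in supernatant at 72 h.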

[7] = read-out: Interleukin-8 (IL8), CXCL8 (gene 3576); assay: BSK_MyoF_IL8: BioMAP Diversity Plus: MyoF Assay for Interleukin-8 (IL8) Biomarker Activity (AID 2284261); conditions: primary human lung fibroblasts
Summary of the method: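 DMSO-normalised, upward-fitted IL-8 ELISA signal; human lung fibroblasts, 24 h chemical treatment.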

Decorin, DCN (gene 1634) = assay: BSK_MyoF_Decorin: BioMAP Diversity Plus: MyoF Assay for Decorin Biomarker Activity (AID 2284265); conditions: primary human lung fibroblasts
Description: BSK_MyoF is a cell-based, multiplexed-readout assay that uses lung fibroblasts, […], with measurements taken at 24 hours after chemical dosing in a microplate: 96-well plate.BSK_MyoF_Decorin is an assay component measured in the BSK_MyoF assay. It measures Decorin antibody related to regulation of gene expression using ELISA technology.Data from the assay component BSK_MyoF_Decorin was analyzed at the endpoint, BSK_MyoF_Decorin, in the positive analysis fitting direction relative to DMSO as the negative control and baseline of activity. Using a type of binding reporter, gain or loss-of-signal activity can be used to understand protein changes. […]
(§1) The levels of cell surface (or secreted, indicated by the prefix "s") biomarker endpoints were measured by ELISA. Overt cytotoxicity to cells in confluent adherent cultures (all systems other than the BT system) was assessed by measuring total protein levels using sulforhodamine B (SRB) staining in parallel cultures at the time of biomarker measurements, indicated as SRB endpoints. For proliferation assays for adherent cell types, individual cell types are cultured at sub-confluence and relative cell numbers quantified by SRB staining at time points optimized for each system (48 h: 3C and CASM3C systems; 72 h: BT and HDF3CGF systems; 96 h: SAg system). […] Plates were read after 6 h.

[8] = BSK_MyoF_SRB: Viability Assessment in the BioMAP Diversity Plus: MyoF Assay (AID 2284267); conditions: primary human lung fibroblasts;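 further: total protein by SRB absorbance in parallel cultures as cytotoxicity measure; cells assessed 24 h after compound addition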
Description: BSK_MyoF is a cell-based, multiplexed-readout assay that uses lung fibroblasts, […], with measurements taken at 24 hours after chemical dosing in a microplate: 96-well plate.BSK_MyoF_SRB is an assay component measured in the BSK_MyoF assay. It measures 0.1% sulforhodamine related to cell death using Sulforhodamine staining technology.Data from the assay component BSK_MyoF_SRB was analyzed at the endpoint, BSK_MyoF_SRB, in the positive analysis fitting direction relative to DMSO as the negative control and baseline of activity. Using a type of viability reporter, gain or loss-of-signal activity can be used to understand protein changes. […]
as §1

[9] = read-out: TIMP metallopeptidase inhibitor 1 (TIMP1), TIMP1 (gene 7076); assay: BSK_MyoF_TIMP1: BioMAP Diversity Plus: MyoF Assay for TIMP metallopeptidase inhibitor 1 (TIMP1) Biomarker Activity (AID 2284269); conditions: primary human lung fibroblasts
Summary of the method: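 TIMP-1 levels were determined by ELISA in human lung fibroblasts treated for 24 h. DMSO served as negative control and baseline for upward curve fitting.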

With `C=C(C)CN(CC)c1c([N+](=O)[O-])cc(C(F)(F)F)cc1[N+](=O)[O-]` the outcome [1] was “inactive”, the outcome [2] was “inactive” and the outcome [3] was “inactive”. For the same compound, the outcome [4] was “inactive” and the outcome [5] was “inactive”.

For `CC1(C)C(C=C(Cl)Cl)C1C(=O)OC(C#N)c1cccc(Oc2ccccc2)c1` (stereo not given), the outcome [1] was “inactive”, the outcome [2] was “inactive” and the outcome [3] was “inactive”. For the same compound, the outcome [4] was “inactive”, the outcome [5] was “inactive” and the outcome [6] was “inactive”.

For `CCNC(=O)NC(=O)C(C#N)=NOC`, the outcome [1] was “inactive”, the outcome [2] was “inactive” and the AC50 [3] was 0.318 µM (active). The outcome [4] was “inactive”, the outcome [5] was “inactive” and the outcome [6] was “inactive”.

With `CC(C)(C)C(=O)C(Oc1ccc(Cl)cc1)n1cncn1` (stereo not given) the outcome [1] was “inactive”, the outcome [2] was “inactive” and the outcome [3] was “inactive”. For the same compound, the outcome [4] was “inactive” and the outcome [6] was “inactive”.

With `O=C(Nc1ccccc1-c1ccc(Cl)cc1)c1cccnc1Cl` the outcome [1] was “inactive”, the outcome [2] was “inactive” and the outcome [3] was “inactive”. For the same compound, the outcome [4] was “inactive”, the outcome [5] was “inactive” and the outcome [6] was “inactive”.

With `Cc1c(COC(=O)[C@@H]2[C@H](/C=C(\Cl)C(F)(F)F)C2(C)C)cccc1-c1ccccc1` the outcome [1] was “inactive”, the outcome [2] was “inactive” and the outcome [3] was “inactive”. The outcome [4] was “inactive”, the outcome [5] was “inactive” and the outcome [6] was “inactive”.

With `CS(=O)(=O)c1cc(C(F)(F)F)ccc1C(=O)c1cnoc1C1CC1` the outcome [1] was “inactive”, the outcome [2] was “inactive” and the outcome [3] was “inactive”. The outcome [4] was “inactive”, the outcome [5] was “inactive” and the outcome [6] was “inactive”.

With `CCSC(=O)N1CCCCCC1` the outcome [1] was “inactive”, the outcome [2] was “inactive” and the outcome [3] was “inactive”. For the same compound, the AC50 [4] was 0.143 µM (active) and the outcome [6] was “inactive”.

In the case of `CCOP(=O)(OCC)Oc1nc(Cl)c(Cl)cc1Cl`, the outcome [1] is reported as “inactive”, the outcome [2] is reported as “inactive” and the outcome [3] is reported as “inactive”. The outcome [4] was “inactive”, the outcome [5] was “inactive” and the outcome [6] was “inactive”.

For `CNC(=O)Oc1cccc2ccccc12`, the outcome [1] was “inactive”, the outcome [2] was “inactive” and the outcome [3] was “inactive”. The AC50 [4] was 10 µM (active), the AC50 [5] was 10 µM (active) and the outcome [6] was “inactive”.

With `CN/C(=N\[N+](=O)[O-])NCc1cnc(Cl)s1` the outcome [1] was “inactive”, the outcome [2] was “inactive” and the outcome [3] was “inactive”. For the same compound, the AC50 [4] was 10 µM (active), the AC50 [5] was 10 µM (active) and the outcome [6] was “inactive”.

With `COP(=S)(OC)SCn1nnc2ccccc2c1=O` the outcome [1] was “inactive”, the AC50 [2] was 13.7 µM (active) and the outcome [3] was “inactive”. For the same compound, the outcome [4] was “inactive”, the outcome [5] was “inactive” and the outcome [6] was “inactive”.

In the case of `N#CN=C1SCCN1Cc1ccc(Cl)nc1`, the outcome [1] is reported as “inactive”, the outcome [2] is reported as “inactive” and the outcome [3] is reported as “inactive”. The outcome [4] was “inactive”, the outcome [5] was “inactive” and the outcome [6] was “inactive”.

With `COC(=O)N(C(=O)N1CO[C@@]2(C(=O)OC)Cc3cc(Cl)ccc3C2=N1)c1ccc(OC(F)(F)F)cc1` the outcome [1] was “inactive”, the outcome [2] was “inactive” and the outcome [3] was “inactive”. For the same compound, the outcome [4] was “inactive” and the outcome [6] was “inactive”.

With `CS(=O)(=O)c1ccc(C(=O)C2C(=O)CCCC2=O)c([N+](=O)[O-])c1` the outcome [1] was “inactive”, the outcome [2] was “inactive” and the outcome [3] was “inactive”. For the same compound, the AC50 [4] was 0.203 µM (active) and the outcome [6] was “inactive”.

For `CO/N=C(/C1=NOCCO1)c1ccccc1Oc1ncnc(Oc2ccccc2Cl)c1F`, the outcome [1] was “inactive”, the outcome [2] was “inactive” and the outcome [3] was “inactive”. For the same compound, the outcome [4] was “inactive”, the outcome [5] was “inactive” and the outcome [6] was “inactive”.

For `COCC(C)N(C(=O)CCl)c1c(C)csc1C` (stereo not given), the AC50 [7] was 10.3 µM (active), the outcome (Decorin, DCN (gene 1634)) was “inactive” and the outcome [8] was “inactive”. For the same compound, the outcome [9] was “inactive”.
